The record followed here is PubChem BioAssay.

Activity calls are given as the source filed them. No rule for the calls is given here.

The first assay can be described thus: reducers of polyQ inclusions in PC12 cells, cell-based, NGF-treated PC12, GFPQ80 (AID 1614).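 Also: lower means fewer inclusions and 0 means no inclusions at all.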 Particulars: PC12 NGF-treated GFP-polyQ80 inclusion reduction.
`CC12CC3CC(C)(C1)CC(N)(C3)C2` came in with an inclusion score of 2.
Same read-out and setting: for `OC(Cn1cncn1)(Cn1cncn1)c1ccc(F)cc1F` the value was 2; for `NCCc1ccc(O)c(O)c1`, 2; for `CN=C(NC#N)NCCSCc1nc[nH]c1C`, 2.
On to `CC1COc2c(N3CCN(C)CC3)c(F)cc3c(=O)c(C(=O)O)cn1c23` (stereo not drawn), for which the inclusion score was 2.
The same measure, in the same setting: next, `O=C(C1CCCCC1)N1CC(=O)N2CCc3ccccc3C2C1` (stereo not drawn): 2; `CCc1cc(C(N)=S)ccn1`: 2; `CCCCNc1cc(C(=O)O)cc(S(N)(=O)=O)c1Oc1ccccc1`: 2.
On the same count and under the same terms, for `O=c1[nH]cnc2[nH]ncc12` the value was 2.
Still for that read-out and setting: for `O=C(O)c1cc(=O)c2c(OCC(O)COc3cccc4oc(C(=O)O)cc(=O)c34)cccc2o1` the value was 1.
For `CC(=O)CC(c1ccccc1)c1c(O)c2ccccc2oc1=O` (stereo not drawn), the inclusion score worked out at 2.
On the same count and under the same terms, next, `NS(=O)(=O)c1cc2c(cc1Cl)NCNS2(=O)=O`: 2; `CS(=O)(=O)OCCCCOS(C)(=O)=O`: 2.
The same measure, in the same setting: next, `NNCCc1ccccc1`: 2.
Still for that read-out and setting: for `CC1Cc2ccccc2N1NC(=O)c1ccc(Cl)c(S(N)(=O)=O)c1` (stereo not drawn) the value was 2.
The compound `CC(C)Cc1ccc(C(C)C(=O)O)cc1` (stereo not drawn) yielded an inclusion score of 2.
Consider `N[C@@H]1CONC1=O`, for which the inclusion score is 2.
Turning to `CCN(Cc1ccncc1)C(=O)C(CO)c1ccccc1` (stereo not drawn), the inclusion score worked out at 1.
`CCCc1cc(=O)[nH]c(=S)[nH]1`: the inclusion score was 2.
On the same count and under the same terms, for `O=C(O)c1cccnc1` the value was 2; for `CC(C[N+](C)(C)C)OC(N)=O` (stereo not drawn), 2; for `COc1ccc(Cl)cc1C(=O)NCCc1ccc(S(=O)(=O)NC(=O)NC2CCCCC2)cc1`, 2.
Still for that read-out and setting: next, `NNC(=O)c1ccncc1`: 2.

A further assay is described as follows: suppressors of polyglutamine aggregation in yeast, 75Q-TubH (AID 1616). Particulars: S. cerevisiae 75Q-TubH polyglutamine aggregation suppression; stronger effect = higher value.
Turning to `CC12CC3CC(C)(C1)CC(N)(C3)C2`, the aggregation suppression score came out at 1.45.
The same measure, in the same setting: next, `S=c1nc[nH]c2nc[nH]c12`: 1.29; `Oc1c(Cl)cc(Cl)c2cccnc12`: -0.164; `OC(Cn1cncn1)(Cn1cncn1)c1ccc(F)cc1F`: 0.253.
Same read-out and setting: for `NCCc1ccc(O)c(O)c1` the value was 1.6; for `CN=C(NC#N)NCCSCc1nc[nH]c1C`, 1.05; for `CC1COc2c(N3CCN(C)CC3)c(F)cc3c(=O)c(C(=O)O)cn1c23` (stereo not drawn), 1.18.
Same read-out and setting: for `O=C(C1CCCCC1)N1CC(=O)N2CCc3ccccc3C2C1` (stereo not drawn) the value was 0.607; for `CCc1cc(C(N)=S)ccn1`, 1.09.
Regarding `CC1=C(/C=C/C(C)=C/C=C/C(C)=C/C(=O)O)C(C)(C)CCC1`, the aggregation suppression score is 0.795.
Still for that read-out and setting: for `CCCCNc1cc(C(=O)O)cc(S(N)(=O)=O)c1Oc1ccccc1` the value was 1.32; for `O=c1[nH]cnc2[nH]ncc12`, 1.87.
Same read-out and setting: for `O=C1c2c(O)ccc(O)c2C(=O)c2c(NCCNCCO)ccc(NCCNCCO)c21` the value was -1.69; for `O=C(O)c1cc(=O)c2c(OCC(O)COc3cccc4oc(C(=O)O)cc(=O)c34)cccc2o1`, 1.35.
`CC(C)C(=O)Nc1ccc([N+](=O)[O-])c(C(F)(F)F)c1`: the aggregation suppression score stood at 0.664.
In turn, `CC(COc1ccccc1)N(CCCl)Cc1ccccc1` (stereo not drawn) registered an aggregation suppression score of 0.789.
Still for that read-out and setting: for `CC(=O)CC(c1ccccc1)c1c(O)c2ccccc2oc1=O` (stereo not drawn) the value was 0.635; for `NS(=O)(=O)c1cc2c(cc1Cl)NCNS2(=O)=O`, 0.805; for `CS(=O)(=O)OCCCCOS(C)(=O)=O`, 1.4.
Same read-out and setting: next, `NNCCc1ccccc1`: 1.47; `CC1Cc2ccccc2N1NC(=O)c1ccc(Cl)c(S(N)(=O)=O)c1` (stereo not drawn): 1.3; `CC(C)Cc1ccc(C(C)C(=O)O)cc1` (stereo not drawn): -0.00282.
Compound `N[C@@H]1CONC1=O` displayed an aggregation suppression score of 1.32.
For `CCN(Cc1ccncc1)C(=O)C(CO)c1ccccc1` (stereo not drawn), the aggregation suppression score was 1.36.
In turn, `CCCc1cc(=O)[nH]c(=S)[nH]1` returned an aggregation suppression score of 1.14.
The same measure, in the same setting: for `O=C(O)c1cccnc1` the value was 1.88.
Same read-out and setting: next, `CC(C[N+](C)(C)C)OC(N)=O` (stereo not drawn): 1.26; `COc1ccc(Cl)cc1C(=O)NCCc1ccc(S(=O)(=O)NC(=O)NC2CCCCC2)cc1`: 1.07.
On the same count and under the same terms, for `NNC(=O)c1ccncc1` the value was 1.6.

The nature of another assay: circadian clock period modulators, cell-based, LOPAC library, luminescence reporter (AID 2774).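 Also: values are relative to mean of DMSO wells on each plate.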 Particulars: circadian reporter cells, at 7 µM, actives lie on both sides.
For `CC12CC3CC(C)(C1)CC(N)(C3)C2`, the period change is 0.205 h (inactive).
`CC1=NS(=O)(=O)c2cc(Cl)ccc2N1`: the period change was 0.13 h (inactive).
Still for that read-out and setting: for `NCCc1ccc(O)c(O)c1` the value was -0.01 h (inactive).
For `CN=C(NC#N)NCCSCc1nc[nH]c1C`, the period change is 0.115 h (inactive).
Still for that read-out and setting: for `CC1COc2c(N3CCN(C)CC3)c(F)cc3c(=O)c(C(=O)O)cn1c23` (stereo not drawn) the value was 0.06 h (inactive); for `O=C(C1CCCCC1)N1CC(=O)N2CCc3ccccc3C2C1` (stereo not drawn), 0.13 h (inactive); for `CC1=C(/C=C/C(C)=C/C=C/C(C)=C/C(=O)O)C(C)(C)CCC1`, 0.355 h (inactive).
Consider `CCCCNc1cc(C(=O)O)cc(S(N)(=O)=O)c1Oc1ccccc1`, for which the period change was 0.11 h (inactive).
As for `O=c1[nH]cnc2[nH]ncc12`, the period change was 0.19 h (inactive).
In the case of `O=C1c2c(O)ccc(O)c2C(=O)c2c(NCCNCCO)ccc(NCCNCCO)c21`, the period change is -1.74 h (active).
On the same count and under the same terms, next, `CC(C)C(=O)Nc1ccc([N+](=O)[O-])c(C(F)(F)F)c1`: -0.165 h (inactive).
Consider `CC(COc1ccccc1)N(CCCl)Cc1ccccc1` (stereo not drawn), for which the period change is 0.03 h (inactive).
Still for that read-out and setting: next, `NS(=O)(=O)c1cc2c(cc1Cl)NCNS2(=O)=O`: 0.06 h (inactive); `CCOC(=O)C1=C(C)NC(C)=C(C(=O)OC)C1c1cccc([N+](=O)[O-])c1` (stereo not drawn): 0.21 h (inactive).
`NNCCc1ccccc1`: the period change was 0.145 h (inactive).
Turning to `CC(C)Cc1ccc(C(C)C(=O)O)cc1` (stereo not drawn), the period change was 0.16 h (inactive).
Same read-out and setting: next, `N[C@@H]1CONC1=O`: 0.11 h (inactive).
Regarding `CCN(Cc1ccncc1)C(=O)C(CO)c1ccccc1` (stereo not drawn), the period change was 0.035 h (inactive).
On to `CC(C[N+](C)(C)C)OC(N)=O` (stereo not drawn), for which the period change was -0.04 h (inactive).
In the case of `COc1ccc(Cl)cc1C(=O)NCCc1ccc(S(=O)(=O)NC(=O)NC2CCCCC2)cc1`, the period change was 0.16 h (inactive).
Still for that read-out and setting: next, `COCCOC(=O)C1=C(C)NC(C)=C(C(=O)OC(C)C)C1c1cccc([N+](=O)[O-])c1` (stereo not drawn): 0.19 h (inactive).
